# Source: PubChem BioAssay (NCI)
# Compounds without any hit were thinned out: in the full panel of roughly 83,000, 20% have a hit.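 96-well plates, one dose, 48 hours. Percent growth reported; active if below 10.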 Values without a mark were called inactive. Calls of active or inactive are those of the source.
# Assays:
# Test in all cases: NCI-60 one-dose screen, 48 h (100 = growth as untreated, 0 = no growth, -100 = all killed)
# [1] = test system: NCI-H23 lung; details: 10 µM unless noted
# [2] = test system: NCI-H226 lung; details: 10 µM unless noted
# [3] = test system: NCI-H322M lung; details: 10 µM unless noted
# [4] = test system: HOP-62 NSCLC; details: 10 µM unless noted
# [5] = test system: NCI-H522 lung; details: 10 µM
# [6] = test system: A549/ATCC NSCLC; details: 10 µM unless noted
# [7] = test system: 786-0 renal; details: 10 µM unless noted
# [8] = test system: COLO 205 colon; details: 10 µM unless noted
# [9] = test system: NCI-H460 lung; details: 10 µM unless noted
# [10] = test system: HOP-92 NSCLC; details: 10 µM
Structure (SMILES),growth [1],growth [2],growth [3],growth [4],growth [5],growth [6],growth [7],growth [8],growth [9],growth [10]
C/C=C(/C)C(=O)OC1C=C(CO)C(=O)C(OC(=O)C(C)(O)C(C)Cl)C1C(C)C (stereo not given),-50.1% (active),-19.4% (active),-10.6% (active),-1.29% (active),-34.4% (active),-18% (active),-72.1% (active),,,
CCN(CC)c1ccc2nc3ccc(N=Nc4ccc(O)cc4)cc3[n+](-c3ccccc3)c2c1,63.9%,98.1%,95.8%,52.5%,37.2%,35.9%,88.5%,-6.39% (active),,
CC1(C)NCCC[C@]2(C)[C@H]3CC=C4[C@@H]5C[C@](C)(COC(=O)c6ccccc6C(=O)O)CC[C@]5(C)CC[C@@]4(C)[C@]3(C)CC[C@@H]12,66.9%,86.5%,91%,,79%,56.7%,65.2%,,29.7%,54.9%
O=C1C(Cl)=C(Nc2ccc(Nc3ccccc3)c(NC3=C(Cl)C(=O)c4ccccc4C3=O)c2)C(=O)c2ccccc21,88.4%,98.8%,57.3%,59.8%,14.9%,92.7%,78.3%,-15.6% (active),,
CCCC(=O)Nc1ccccc1C(=O)O,86.6%,101%,107%,96.9%,90.7%,94.3%,112%,97%,,
CC(=O)N(N=O)c1ccc([N+](=O)[O-])cc1Cl,34%,68.3%,74.3%,97%,,61.7%,74.1%,97.6%,,31.6%
N#Cc1ccc(NC2c3ccccc3CC2O)cc1 (stereo not given),101%,102%,114%,105%,104%,106%,108%,108%,,85%
Ic1ccc(SSc2ccc(I)cc2)cc1,98%,90.6%,100%,108%,86.7%,74.1%,92.6%,124%,,
N#Cc1c(N)nc(Nc2nc3ccccc3[nH]2)nc1-c1ccc(Cl)cc1,101%,81.2%,117%,112%,90.4%,105%,,94.7%,,78.4%
Nc1nc2c(c3cnccc13)C(c1ccc(Cl)c(Cl)c1)Cc1cnccc1-2 (stereo not given),-37.6% (active),-26% (active),-26.6% (active),,-16.4% (active),-24.7% (active),-65.8% (active),,-29.6% (active),-45% (active)
CCOC(=O)CNS(=O)(=O)CC(=O)c1ccccc1,101%,101%,87.9%,83.8%,89.8%,116%,97.5%,130%,,
CSC1=Nc2c(c(C)c(-c3ccccc3)n2CCCCl)C2=NC(=O)CN12,77.6%,79.3%,82.1%,64.3%,55.8%,74.1%,77.9%,79.1%,,
CCCCCCCCCc1cc[n+](CC(=O)c2ccc([N+](=O)[O-])cc2)cc1,14.2%,31.8%,71.6%,27.2%,-12.9% (active),-23.7% (active),31.9%,-76.9% (active),,-45.2% (active)
CCC(C)(C)c1ccc(OCCCCCCN2CCN(c3ccc(C)c(Cl)c3)CC2)cc1,62.3%,73.7%,88.3%,98.3%,84.6%,97%,95.7%,91.4%,,82.6%
Nc1ccc(N=Nc2ccccc2)c2cc(S(=O)(=O)O)ccc12,91.4%,103%,104%,92.4%,88.5%,99.3%,104%,116%,,94.5%
CC(C)CSc1nc(-c2ccc(F)cc2)c(C#N)c(N2CCCCC2)n1,83.7%,90.5%,94%,110%,82.6%,86.6%,90.8%,96.2%,,
CC([C@H]1CC=C2C3CCC4=C[C@@H](N(C)C)CC[C@]4(C)C3CC[C@@]21C)N(C)C (stereo not given in full),51.9%,47.9%,83.3%,-19.4% (active),98.2%,72%,-5.65% (active),-65.1% (active),,70.2%
COc1ccc(CNCCCN2C(=O)c3ccc4c5c(ccc(c35)C2=O)C(=O)N(CCCNCc2ccc(OC)c(OC)c2OC)C4=O)c(OC)c1OC,-74.8% (active),-64.7% (active),-60.5% (active),-44.3% (active),-88.6% (active),-89.4% (active),-78.8% (active),-43.9% (active),,-43.5% (active)
CC(=O)OCC(=O)[C@@]1(O)[C@H](C)C[C@H]2[C@@H]3C=C(C)C4=Cc5c(cnn5-c5ccc(F)cc5)C[C@]4(C)[C@H]3[C@@H](O)C[C@@]21C,-28.2% (active),59.9%,49.9%,-11.8% (active),-23.7% (active),16.7%,-26.5% (active),-39.2% (active),,24.4%
COc1ccc(-c2nc(SCC(C)C)nc(Nc3ccccc3)c2C#N)cc1,86.3%,83%,70.8%,,88.3%,48%,51.9%,,18.7%,88%
Cc1c([C@H](C(Cl)Cl)[C@H](O)[C@H]2C[C@H](C)C(=O)O2)ccc2c1C(=O)[C@H]1[C@H]2C[C@@H](Br)[C@@]23O[C@@H](CO[C@H]2O)CC13C (stereo not given in full),20.3%,42.9%,33.1%,49.8%,,-1.06% (active),40.1%,,,69.2%
CCCCCC(=C/c1ccccc1)/C=N/N=C(N)N,44.6%,66%,20.3%,-4.74% (active),-65.3% (active),,-65.4% (active),-93.9% (active),,
N#CCCCCCCCCCCC#N,93.8%,111%,114%,104%,86%,93.3%,99.9%,111%,,
COc1cc2ncnc(Nc3ccc4c(cnn4C(=O)Nc4ccccc4)c3)c2cc1OC,100%,103%,81.1%,,89.4%,72.9%,81.5%,,103%,82.8%
O=C1CSC(c2ccccc2Cl)N1c1nnc(-c2ccncc2)o1 (stereo not given),85.9%,93.9%,105%,90.2%,,101%,93.6%,,,95.9%
O=C(NC1CCN(Cc2ccccc2)CC1)c1cc(-c2cccnc2)nc2ccc(Cl)cc12,67.9%,84%,91.6%,101%,90.4%,56.3%,78.7%,-37.3% (active),,56.5%
CC([C@H]1CCC2C3CCC4C[C@@H](N)CC[C@]4(C)C3CC[C@@]21C)N(C)C (stereo not given in full),77.1%,112%,77.3%,104%,102%,86.1%,71.7%,6.07% (active),,53.1%
O=C(O)c1ccc(Br)nc1,102%,98.4%,101%,91.6%,87.8%,89.6%,100%,105%,,94.6%
